Results taken from PubChem BioAssay.
For some assays here: Potency and affinity values are given separately. The source made the active and inactive calls. A call without a number means that no potency is given here. Unless noted, the limit is not given here; nearly all actives have IC50 up to about 0.98 µM.

System: not listed separately
Assay: inhibition of 3D7 malaria parasite growth – strain 3D7 (AID 2306; call rule not given here)
Details: P. falciparum 3D7 erythrocytic growth, LDH absorbance, 72 h; at 2 µM; active compounds read high

**Q.** For `COc1cc2c(cc1OC)CC(NCCCCCCNCCc1ccc(Cl)cc1)CC2` (stereo not drawn), which growth inhibition is on record?
**A.** 98% (active)

**Q.** With `CCOc1ccc(N2CCN(CCCCNC(=O)c3ccc(NC(=O)c4ccc(Cl)cc4)cc3)CC2)c(OCC)c1` as the compound, how does the growth inhibition read?
**A.** 102% (active)

**Q.** For `CC(C)CCN(Cc1cncn1Cc1cccc(C(F)(F)F)c1)C(=O)c1cncc(-c2ccccc2)c1`, which growth inhibition is on record?
**A.** 100% (active)

**Q.** With `CCC1N=C(N)N=C(N)N1OCCCOc1c(Cl)cc(Cl)cc1Cl` (stereo not drawn) as the compound, how does the growth inhibition read?
**A.** 95% (active)

**Q.** With `COc1cc(NC(=O)c2sc(-c3ccc(Cl)cc3)cc2NC(=O)c2ccncc2)ccc1OCCN1CCCC1` as the compound, how does the growth inhibition read?
**A.** 100% (active)

**Q.** With `COc1ccc(-c2cccc(NC(=O)c3cccc(C#N)c3)c2)cc1CN1CCNCC1` as the compound, how does the growth inhibition read?
**A.** 101% (active)

**Q.** With `O=C(Nc1ccccc1)c1cnc[nH]1` as the compound, how does the growth inhibition read?
**A.** 92% (active)

**Q.** With `CC(C)NC[C@@H](O)[C@H](Cc1ccccc1)NC(=O)c1cc2c3c(c1)c(C(C)C)cn3CCS(=O)(=O)N2C` as the compound, how does the growth inhibition read?
**A.** 98% (active)

**Q.** Which growth inhibition does the source give for `CNc1ccc(CNCc2ccc(-c3ccc(-c4nc5ccc(F)cc5[nH]4)cc3)cc2)cc1` here?
**A.** 101% (active)

**Q.** With `CN(C)c1ccc(N2C(N)=NC(N)=NC23CCCC3)cc1` as the compound, how does the growth inhibition read?
**A.** 97% (active)

**Q.** With `Cc1cc(-c2cnc(N)c(-c3ccc(N4CCN(C)CC4)nc3)c2)cc(C)c1O` as the compound, how does the growth inhibition read?
**A.** 91% (active)

**Q.** Which growth inhibition does the source give for `CCCCCCCN(Cc1ccc(OC(C)(C)C(=O)OCC)cc1)C(=O)Nc1ccccc1OC(F)(F)F` here?
**A.** 95% (active)

**Q.** Which growth inhibition does the source give for `Cc1cccc2[nH]c(-c3ccc(-c4ccc(CN5CCN(CCO)CC5)cc4)cc3)nc12` here?
**A.** 100% (active)

**Q.** Which growth inhibition does the source give for `Cc1cccc2[nH]c(-c3ccc(-c4ccc(CN5CCN(c6ccc(C#N)cn6)CC5)cc4)s3)nc12` here?
**A.** 98% (active)

**Q.** For `Cc1cccc2[nH]c(-c3ccc(-c4cccc(NC(=O)c5cncn5C)c4)s3)nc12`, which growth inhibition is on record?
**A.** 103% (active)

**Q.** For `c1ccc(COc2ccnc(NCCCOc3cccc(CN4CCCCC4)c3)c2)cc1`, which growth inhibition is on record?
**A.** 101% (active)

**Q.** For `CCc1sc(-c2ccc(C(C)(C)C)cc2)nc1C(=O)NCCCN1CCCC1=O`, which growth inhibition is on record?
**A.** 84% (active)

**Q.** For `COc1cccc(-c2ccc(NC(=O)C3CCCN(Cc4cccc(OC)c4O)C3)cc2)c1` (stereo not drawn), which growth inhibition is on record?
**A.** 98% (active)

**Q.** For `COc1ccc(C2CC(c3ccccc3O)=NN2C(=O)c2ccco2)cc1OC` (stereo not drawn), which growth inhibition is on record?
**A.** 96% (active)

**Q.** With `CC(C)=C(C(=O)OCc1ccccc1)N1C(=O)[C@@H](NC(c2ccccc2)(c2ccccc2)c2ccccc2)[C@H]1[S@@](=O)CC(=O)OC(C)(C)C` as the compound, how does the growth inhibition read?
**A.** 92% (active)

**Q.** For `CC(C)CNC(=O)c1cncc(-c2cccc(CNC3Cc4ccccc4C3)c2)c1`, which growth inhibition is on record?
**A.** 100% (active)

**Q.** Which growth inhibition does the source give for `O=C(/C=C/c1ccc(Cl)c(Cl)c1)NCCCCCN1CCC(NC(=O)Nc2ccc(F)cc2F)CC1` here?
**A.** 102% (active)

**Q.** With `C[C@@H]1CN(c2ccc3occ(C(=O)Nc4ccc(-c5ccncc5)c(Cl)c4)c3c2)C[C@H](C)N1C` as the compound, how does the growth inhibition read?
**A.** 100% (active)

**Q.** For `CCNc1cc(C(=O)N[C@@H](Cc2ccccc2)[C@H](O)CN[C@H]2C[C@@H]3CC[C@H]2C3)cc(N2CCCCS2(=O)=O)c1`, which growth inhibition is on record?
**A.** 99% (active)

**Q.** For `Cc1ccc2c(c1)nc(N)n2C[C@H](O)c1ccccc1`, which growth inhibition is on record?
**A.** 100% (active)

**Q.** With `c1ccc(C2CCC(N3CCC(N4CCN(c5ccccc5)CC4)CC3)CC2)cc1` (stereo not drawn) as the compound, how does the growth inhibition read?
**A.** 97% (active)

**Q.** Which growth inhibition does the source give for `CCn1ccc2c3c(N)nc(N)nc3ccc21` here?
**A.** 99% (active)

**Q.** Which growth inhibition does the source give for `Cc1ccc2c(Cl)c(C(=O)N3CC(C)OC(C)C3)sc2c1` (stereo not drawn) here?
**A.** 100% (active)

Target: Calcium-dependent protein kinase 1 (Plasmodium falciparum (isolate 3D7)) (UniProt P62344)
Sequence (P62344 whole entry, looked up): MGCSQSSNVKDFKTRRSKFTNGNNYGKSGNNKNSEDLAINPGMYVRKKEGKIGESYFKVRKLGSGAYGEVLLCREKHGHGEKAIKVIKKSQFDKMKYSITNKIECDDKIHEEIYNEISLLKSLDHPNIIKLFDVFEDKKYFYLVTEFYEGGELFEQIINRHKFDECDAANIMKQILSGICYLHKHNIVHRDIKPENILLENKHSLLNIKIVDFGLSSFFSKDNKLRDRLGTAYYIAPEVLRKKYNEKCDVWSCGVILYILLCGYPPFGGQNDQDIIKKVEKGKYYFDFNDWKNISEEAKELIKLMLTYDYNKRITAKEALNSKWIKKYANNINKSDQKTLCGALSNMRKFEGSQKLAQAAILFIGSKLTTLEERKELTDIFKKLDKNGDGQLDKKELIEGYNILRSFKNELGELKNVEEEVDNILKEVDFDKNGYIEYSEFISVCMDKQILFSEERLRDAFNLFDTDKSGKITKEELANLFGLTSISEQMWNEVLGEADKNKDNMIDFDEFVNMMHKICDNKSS
Assay: PfCDPK1 kinase inhibitors, biochemical, TCAMS library (AID 1159585);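 also: inhibitors leave more ATP so luminescence rises with inhibition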
Details: recombinant PfCDPK1, Kinase-Glo ATP depletion luminescence

**Q.** With `O=C1C(=Cc2cc(Cc3ccccc3)ccc2O)SC(=S)N1Cc1ccccc1` as the compound, how does the outcome read?
**A.** inactive

**Q.** Which outcome does the source give for `CN(Cc1ccc(NC(=O)CCC2CCN(C(=O)/C=C/c3ccc(Cl)c(Cl)c3)CC2)cc1)C1CCOCC1` here?
**A.** inactive

**Q.** Which outcome does the source give for `CC(C)(C)NCC(O)COc1ccc(Cl)cc1C1=NNC(=O)CC1` (stereo not drawn) here?
**A.** inactive

**Q.** With `CCc1nc2c(cnn2CC)c(NC2CCOCC2)c1CNC(=O)c1ccoc1C` as the compound, how does the outcome read?
**A.** inactive

**Q.** For `CN1CCCC1CCNCc1ccc(-c2ccc(CNCCc3ccccc3)cn2)cc1` (stereo not drawn), which outcome is on record?
**A.** inactive

**Q.** For `COc1ccc([N+](=O)[O-])cc1N(Cc1ccccc1-c1ccccc1)S(=O)(=O)c1ccc(C(F)(F)F)cc1`, which outcome is on record?
**A.** inactive

**Q.** With `Cc1cc(Br)cnc1CCCCN=C1NC(=O)CN1C` as the compound, how does the outcome read?
**A.** inactive

**Q.** For `CS(=O)(=O)Nc1ccc2c(C3CCN(CCC4CCN(C(=O)/C=C/c5ccc(Cl)c(Cl)c5)CC4)CC3)c[nH]c2c1`, which outcome is on record?
**A.** inactive

**Q.** For `O=C(NC1CC1)c1ccc(Cn2c(SCc3cccc([N+](=O)[O-])c3)nc3ccccc3c2=O)cc1`, which outcome is on record?
**A.** inactive

**Q.** For `CN1CCN(c2ccc3nc(-c4ccc5nc(-c6ccc(O)cc6)[nH]c5c4)[nH]c3c2)CC1`, which outcome is on record?
**A.** inactive

**Q.** Which outcome does the source give for `Cc1nc(-c2cccc(Nc3nccc(NCC(O)c4cccc(F)c4)n3)c2)cs1` (stereo not drawn) here?
**A.** inactive

**Q.** For `Cc1ccc(C2(C)CN(CCCOc3cccc(-c4ccc(C(=O)NC(C)C)cc4)c3)CCO2)cc1` (stereo not drawn), which outcome is on record?
**A.** inactive

**Q.** Which outcome does the source give for `COc1cc2c(cc1OC)CC(NCCCCCCNCCc1ccc(Cl)cc1)CC2` (stereo not drawn) here?
**A.** inactive

**Q.** For `CCOc1ccc(N2CCN(CCCCNC(=O)c3ccc(NC(=O)c4ccc(Cl)cc4)cc3)CC2)c(OCC)c1`, which outcome is on record?
**A.** inactive

**Q.** With `CC(C)CCN(Cc1cncn1Cc1cccc(C(F)(F)F)c1)C(=O)c1cncc(-c2ccccc2)c1` as the compound, how does the outcome read?
**A.** inactive

**Q.** Which outcome does the source give for `CCC1N=C(N)N=C(N)N1OCCCOc1c(Cl)cc(Cl)cc1Cl` (stereo not drawn) here?
**A.** inactive

**Q.** Which outcome does the source give for `COc1cc(NC(=O)c2sc(-c3ccc(Cl)cc3)cc2NC(=O)c2ccncc2)ccc1OCCN1CCCC1` here?
**A.** inactive

**Q.** For `COc1ccc(-c2cccc(NC(=O)c3cccc(C#N)c3)c2)cc1CN1CCNCC1`, which outcome is on record?
**A.** inactive

**Q.** Which outcome does the source give for `O=C(Nc1ccccc1)c1cnc[nH]1` here?
**A.** inactive

**Q.** Which outcome does the source give for `CC(C)NC[C@@H](O)[C@H](Cc1ccccc1)NC(=O)c1cc2c3c(c1)c(C(C)C)cn3CCS(=O)(=O)N2C` here?
**A.** inactive

**Q.** Which outcome does the source give for `CNc1ccc(CNCc2ccc(-c3ccc(-c4nc5ccc(F)cc5[nH]4)cc3)cc2)cc1` here?
**A.** inactive

**Q.** Which outcome does the source give for `CN(C)c1ccc(N2C(N)=NC(N)=NC23CCCC3)cc1` here?
**A.** inactive

**Q.** Which outcome does the source give for `Cc1cc(-c2cnc(N)c(-c3ccc(N4CCN(C)CC4)nc3)c2)cc(C)c1O` here?
**A.** inactive

**Q.** Which outcome does the source give for `CCCCCCCN(Cc1ccc(OC(C)(C)C(=O)OCC)cc1)C(=O)Nc1ccccc1OC(F)(F)F` here?
**A.** inactive

**Q.** With `Cc1cccc2[nH]c(-c3ccc(-c4ccc(CN5CCN(CCO)CC5)cc4)cc3)nc12` as the compound, how does the outcome read?
**A.** inactive

**Q.** With `Cc1cccc2[nH]c(-c3ccc(-c4ccc(CN5CCN(c6ccc(C#N)cn6)CC5)cc4)s3)nc12` as the compound, how does the outcome read?
**A.** inactive

**Q.** With `Cc1cccc2[nH]c(-c3ccc(-c4cccc(NC(=O)c5cncn5C)c4)s3)nc12` as the compound, how does the outcome read?
**A.** inactive

**Q.** Which outcome does the source give for `c1ccc(COc2ccnc(NCCCOc3cccc(CN4CCCCC4)c3)c2)cc1` here?
**A.** inactive

**Q.** With `CCc1sc(-c2ccc(C(C)(C)C)cc2)nc1C(=O)NCCCN1CCCC1=O` as the compound, how does the outcome read?
**A.** inactive

**Q.** Which outcome does the source give for `COc1cccc(-c2ccc(NC(=O)C3CCCN(Cc4cccc(OC)c4O)C3)cc2)c1` (stereo not drawn) here?
**A.** inactive

**Q.** Which outcome does the source give for `COc1ccc(C2CC(c3ccccc3O)=NN2C(=O)c2ccco2)cc1OC` (stereo not drawn) here?
**A.** inactive

**Q.** Which outcome does the source give for `CC(C)=C(C(=O)OCc1ccccc1)N1C(=O)[C@@H](NC(c2ccccc2)(c2ccccc2)c2ccccc2)[C@H]1[S@@](=O)CC(=O)OC(C)(C)C` here?
**A.** inactive

**Q.** For `CC(C)CNC(=O)c1cncc(-c2cccc(CNC3Cc4ccccc4C3)c2)c1`, which outcome is on record?
**A.** inactive

**Q.** With `O=C(/C=C/c1ccc(Cl)c(Cl)c1)NCCCCCN1CCC(NC(=O)Nc2ccc(F)cc2F)CC1` as the compound, how does the outcome read?
**A.** inactive

**Q.** Which outcome does the source give for `C[C@@H]1CN(c2ccc3occ(C(=O)Nc4ccc(-c5ccncc5)c(Cl)c4)c3c2)C[C@H](C)N1C` here?
**A.** inactive

**Q.** With `CCNc1cc(C(=O)N[C@@H](Cc2ccccc2)[C@H](O)CN[C@H]2C[C@@H]3CC[C@H]2C3)cc(N2CCCCS2(=O)=O)c1` as the compound, how does the outcome read?
**A.** inactive

**Q.** Which outcome does the source give for `Cc1ccc2c(c1)nc(N)n2C[C@H](O)c1ccccc1` here?
**A.** inactive

**Q.** Which outcome does the source give for `c1ccc(C2CCC(N3CCC(N4CCN(c5ccccc5)CC4)CC3)CC2)cc1` (stereo not drawn) here?
**A.** inactive

**Q.** Which outcome does the source give for `CCn1ccc2c3c(N)nc(N)nc3ccc21` here?
**A.** inactive

**Q.** Which outcome does the source give for `Cc1ccc2c(Cl)c(C(=O)N3CC(C)OC(C)C3)sc2c1` (stereo not drawn) here?
**A.** inactive
